Source: PubChem
In the library only some 3.1% were active in any assay of this set; here they are far more common.
SKKanGAS inh: blocks kanamycin growth of S. pyogenes SKKanGAS strain; BacTiter-Glo, 6 h; inhibition, % at 7.5 µM; hit rate 1.3% among 300,000; AID 1662;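 active means mean replicate score, as percent of positive control median, at least 50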;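 further: strain carries kanamycin resistance gene driven by streptokinase promoter and grows in 40 µg/ml kanamycin; loss of luminescence reflects streptokinase promoter inhibition or plain growth inhibition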
CSC inhib: blocks cancer stem cells. cancer stem cell-like cells viability, luminescence. inhibition, % at 7.5 µM. hit rate 1.1% among 300,000; in the data active means inhibition above about 75%; tested in HMLE shEcad cells
PP5 inh: PP5 (human) phosphatase inhibition. P53041. purified PP5c, OMFP substrate fluorescence. inhibition, % at 6.7 µM. hit rate 0.18% among 320,000;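 active means inhibition above the campaign's mean inhibition across all tested compounds plus 3 SD, cut at about 9.5% in these data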
Target sequence (P53041 whole entry, looked up): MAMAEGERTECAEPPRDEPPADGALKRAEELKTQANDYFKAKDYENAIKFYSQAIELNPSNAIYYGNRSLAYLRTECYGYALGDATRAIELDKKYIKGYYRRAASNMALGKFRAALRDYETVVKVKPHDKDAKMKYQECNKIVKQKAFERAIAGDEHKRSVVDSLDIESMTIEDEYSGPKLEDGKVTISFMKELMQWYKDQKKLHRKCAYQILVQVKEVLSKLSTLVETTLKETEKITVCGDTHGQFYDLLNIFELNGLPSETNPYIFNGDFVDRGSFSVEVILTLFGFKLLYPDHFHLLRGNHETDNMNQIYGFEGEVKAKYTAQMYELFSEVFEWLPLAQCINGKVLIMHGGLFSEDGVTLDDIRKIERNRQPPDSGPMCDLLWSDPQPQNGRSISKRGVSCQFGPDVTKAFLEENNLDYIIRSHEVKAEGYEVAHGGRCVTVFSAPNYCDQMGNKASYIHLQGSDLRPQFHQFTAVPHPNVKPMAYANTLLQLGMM
PP1 counter: blocks human PP1-alpha phosphatase, a PP5 counter-screen | P62136 | purified PP1alpha, OMFP fluorescence | inhibition, % at 6.7 µM | hit rate 0.9% among 320,000;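 active means inhibition above the mean inhibition of all tested compounds plus 3 SD, computed separately for each screening campaign, cut at about 15% in these data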
Beta apoptosis: blocks beta cell apoptosis; INS-1E cytokine-induced death, ATP luminescence, 48 h; percent of positive-control rescue, neutral wells zero; protection from apoptosis, % (no concentration beside the values); hit rate 0.8% among 300,000; AID 435005;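 active means Every replicate reaches about 75%, or at least half do and their mean reaches it too, limit read from the data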;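 further: higher means more ATP so stronger rescue from cytokine killing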
PP1 confirm: confirmation of human PP1 phosphatase inhibitors; shares compounds with PP1 counter; purified PP1alpha, OMFP substrate fluorescence; AID 2358; hit rate 52% among 1,900; inhibition, % at 6.7 µM;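 active means mean PP1 inhibition above a set limit taken from the earlier primary screen, cut at about 15% in these data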
PP5 inh counter: counter-screen for PP1 inhibitors: human PP5 phosphatase inhibition. shares compounds with PP1 counter. purified PP5c, OMFP fluorescence. inhibition, % at 6.7 µM. hit rate 4% among 1,900;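 active means mean PP5 inhibition over triplicate wells above about 9.5% taken from the earlier PP1 screen, limit read from the data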
A number is an active result; n = inactive; u = inconclusive; x = no result given.

SMILES | SKKanGAS inh | CSC inhib | PP5 inh | PP1 counter | Beta apoptosis | PP1 confirm | PP5 inh counter
CN(C)c1ccc(CCc2ccc(N)cc2)cc1 | n | n | n | n | n | x | x
COc1ccc(OC)c(NC(=O)C2C3CCC(O3)C2C(=O)O)c1 (stereo not given) | n | n | 69.4 | 64.0 | x | 22.1 | 27.2
COc1ccc(N2CCN(c3ccc(NC(=O)/C=C\C(=O)O)cc3)CC2)cc1 | n | n | n | 19.7 | n | n | n
CCc1nnc(NC(=O)c2ccc(S(=O)(=O)N3CCCc4ccccc43)cc2)o1 | 86 | n | n | 35 | n | 28 | n
COc1ccc(-c2cc(-c3ccccc3)c(C#N)c(S(C)(=O)=O)n2)cc1 | n | n | n | n | n | x | x
CCOC(=O)c1c(C)[nH]c(C(=O)OCC(=O)NCc2ccc(C)cc2)c1C | x | n | n | 18.8 | n | n | n
CCOC(=O)c1sc(N2C(=O)C(O)=C(C(=O)c3ccco3)C2c2cccc(Cl)c2)nc1C (stereo not given) | 63.4 | n | n | 26.7 | n | 16.9 | n
O=C(O)C1C2CCC(O2)C1C(=O)NCc1ccncc1 (stereo not given) | n | n | 36.7 | 19.7 | n | 15.4 | 25.9
CN(Cc1ccccc1)C(=O)c1cc2ccccc2o1 | n | n | n | n | n | x | x
O=C(CN1C(=O)/C(=C/c2ccccc2)SC1=S)Nc1ncc(Cc2ccccc2)s1 | n | n | n | 22 | n | 20 | n
N#Cc1c(-c2ccc(Br)cc2)cc(-c2cccnc2)nc1N | n | n | n | n | n | x | x
Cc1[nH]ccc(=O)c1OCc1c(Cl)cccc1Cl | n | n | n | n | x | x | x
CCOC(=O)c1sc(N2C(=O)C(O)=C(C(=O)c3ccco3)C2c2cccc([N+](=O)[O-])c2)nc1C (stereo not given) | 65.5 | n | n | 38.5 | n | 45.4 | n
O=S(=O)(NCc1c(Cl)cccc1Oc1ccccc1)c1ccc(F)cc1 | n | n | n | n | n | x | x
CS(=O)(=O)c1ccc(Cl)c(NC(=O)c2cc(=O)[nH]c3ccc(S(=O)(=O)N4CCOCC4)cc23)c1 | n | n | n | n | n | x | x
O=C(CN1C(=O)/C(=C\C=C\c2ccccc2)SC1=S)Nc1ccc(F)cc1 | n | n | n | 23 | n | n | n
O=C(N/N=C/c1ccccn1)c1cc(-c2ccc3ccccc3c2)n[nH]1 | n | n | n | 27.6 | n | 62.4 | n
COc1ccccc1-c1sc2cc3c(cc2c1C#CCO)OCO3 | x | n | n | n | n | x | x
CCOc1ncccc1C(=O)Nc1ccc(S(=O)(=O)N2CC(C)CC(C)C2)cc1 (stereo not given) | x | n | x | x | n | x | x
CCc1nnc(NC(=O)c2ccc(S(=O)(=O)N(CC(C)C)CC(C)C)cc2)o1 | x | x | n | 25 | n | 30 | n
Cc1cc2nc(-c3ccc(SCC(=O)Nc4ccc(S(=O)(=O)N5CCCC5)cc4)nc3)[nH]c2cc1C | n | n | n | 35 | n | 34 | n
CCOc1cc(/C=C2\SC(=Nc3ccc(CC)cc3)NC2=O)ccc1OCC(=O)O | n | n | n | 21.7 | n | n | n
O=S(=O)(Nc1ccc2ccccc2n1)c1ccc2c(c1)CCO2 | n | n | n | n | n | x | x
c1ccc(N2CCN(c3nc(-c4ccccn4)nc4ccccc34)CC2)cc1 | 100.0 | n | n | 63.8 | 92.7 | 45.5 | n
COC(=O)c1cc(-c2cccc([N+](=O)[O-])c2)c2c(=O)n(C)c(=O)n(C)c2n1 | n | n | n | n | n | x | x
SMILES | SKKanGAS inh | CSC inhib | PP5 inh | PP1 counter | Beta apoptosis | PP1 confirm | PP5 inh counter
Cc1ccc(C2=NN(C(=O)CCC(=O)O)C(c3cn(-c4ccccc4)nc3-c3ccc(C)cc3)C2)cc1 (stereo not given) | n | n | n | 19.9 | n | 22.6 | n
CCO[C@H]1OC(C(=O)O)=C[C@@H](c2ccccc2)[C@@H]1CCCO | n | n | n | n | n | x | x
O=C(CSc1ccc(-c2nc3ccccc3[nH]2)cn1)Nc1ccc(S(=O)(=O)N2CCCC2)cc1 | n | n | n | n | n | x | x
CS(=O)(=O)c1nc(-c2ccc(F)cc2)cc(C(F)(F)F)n1 | n | x | x | x | x | x | x
Cc1ccc(S(=O)(=O)NC2CCCCC2)cc1 | x | n | n | n | n | x | x
COc1ccccc1/C=N/NC(=O)c1c(-c2ccccc2)noc1C | n | n | n | n | n | x | x
Oc1c(I)cc(Cl)c2cccnc12 | 99.6 | 84.4 | n | 18.8 | n | n | n
COc1ccc(NC(=O)c2ccc(NC(=O)CN3CCC(C(N)=O)CC3)cc2)cc1 | x | n | x | x | n | x | x
CCN(CC)CCOC(=O)c1ccc(N/C=C(/C#N)c2nc(-c3ccc(OC)c(OC)c3)cs2)cc1 | n | n | n | 66.3 | n | 35.1 | n
O=C(CN(Cc1ccc(F)cc1)C(=O)CNS(=O)(=O)c1ccccc1)NCc1ccco1 | n | n | n | n | n | x | x
Cc1ccc(-n2c(C)cc(-c3csc(N)n3)c2C)cc1 | n | n | n | 19.4 | n | n | n
CCCN=Cc1c(CCC)[nH]n(-c2nc3ccccc3s2)c1=O | n | n | n | n | n | x | x
COC(=O)c1sc(NC(=O)COc2cccnc2[N+](=O)[O-])c(C(=O)OC)c1C | x | n | n | 27 | n | n | n
CCc1ccccc1NC(=O)CN1CCN(CC(=O)Nc2cc(C)ccc2OC)CC1 | n | n | n | n | n | x | x
Cc1cc(C)cc(NC(=O)CSc2nc3nc(C)cc(C)n3n2)c1 | x | n | n | n | n | x | x
CCCN1C(=O)C(=O)c2cc(Cl)ccc21 | x | n | x | x | n | x | x
O=C(Cn1nc(C(=O)O)c2ccccc2c1=O)Nc1cc(S(=O)(=O)N2CCOCC2)ccc1Cl | x | n | x | x | n | x | x
C=CCOc1ccc(/C=C2\SC(=S)N(NS(=O)(=O)c3ccc(C)cc3)C2=O)cc1 | n | n | n | 25 | n | 17 | n
C/C(=N\Nc1ccc(S(=O)(=O)Nc2ccccc2)cc1[N+](=O)[O-])c1ccncc1 | n | n | n | n | n | x | x
CCc1ccc2c(c1)Sc1ccccc1CC2N1CCN(C)CC1 (stereo not given) | n | n | n | n | n | x | x
Cc1ccc(C)c(Cn2nc3c4ccccc4n(Cc4ccccc4)cc-3c2=O)c1 | n | x | x | x | x | x | x
Cc1ccc(NC(=O)/C(C#N)=C/c2cn(CC(=O)NCc3ccco3)c3ccccc23)cc1C | n | n | n | 31.8 | n | 31.0 | n
COc1ccc(OCc2nc(-c3ccc(F)c(F)c3)cs2)cc1 | n | n | n | n | n | x | x
COc1ccc(-c2nn(C)c(=O)c3ccccc23)cc1NC(=O)Cn1nc(-c2ccccc2)c2ccccc2c1=O | n | n | n | 24.1 | n | 17.5 | n
COc1ccc(-c2cc(C(=O)N3CC4(C)CC3CC(C)(C)C4)no2)cc1 (stereo not given) | n | u | n | n | n | x | x
Cc1csc(SCC(=O)Nc2nc(-c3ccccc3)cs2)n1 | n | n | n | n | n | x | x
Cc1noc(C)c1COC(=O)COc1ccc2c(C)cc(=O)oc2c1 | n | n | n | 19 | n | 17 | n
CCc1ccc(N=C2NC(=O)/C(=C/c3cc(Br)c(OCC(=O)O)c(OC)c3)S2)cc1 | n | n | n | 30.3 | n | 21.1 | n
CC(C)(C)c1ccc(C(=O)c2c[nH]c(C(=O)NCc3cccnc3)c2)cc1 | n | n | n | n | n | x | x
O=C1OC(c2cccs2)=N/C1=C\c1ccc(-c2cccc(Cl)c2)o1 | n | n | n | n | n | x | x
